# According to the supplement of paper PMC12494721:
# Structures can show the parent of a compound that is named as a salt.
# Tested on: Escherichia coli IAI1
# Experiment: fold change of Cadaverine concentration vs plate DMSO controls (fold change (ratio)); higher = more amine produced, active = hit call of the paper (significant change in both replicates, either direction)
# Settings: incubation time: 27 h, anaerobic, 37 °C;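 for the amine columns active = adjusted P below 0.05 in both replicates with a change the same way and a mean fold change under 0.8 or over 1.25; inactive = the rest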
# Procedure, shortened: (§1)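 Amine values are fold changes relative to DMSO-only wells on the same plate. They derive from 27 h, 37 °C anaerobic mGAM cultures of four gut bacterial strains in 80 µL wells, dosed at 20 µM final, or 50 µM final for sweeteners. Extraction of the whole culture, LC–triple-quadrupole MS in dynamic MRM mode, external calibration curves and within-batch drift correction were used, with 2 biological replicates averaged.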
row,Structure (SMILES),fold change of Cadaverine concentration
1,N[C@@H](CSCCCO)C(=O)O [Fudosteine] (20 µM),0.981 (inactive)
2,CC1=C(C(=O)O)N2C(=O)[C@@H](NC(=O)[C@H](N)C3=CCC=CC3)[C@H]2SC1 [Cephradine monohydrate] (20 µM),0.921 (inactive)
3,Nc1ncnc2c1ncn2[C@@H]1O[C@H](CO)[C@@H](O)[C@@H]1O [Vidarabine] (20 µM),0.957 (inactive)
4,CC(C)(CO)[C@@H](O)C(=O)NCCC(=O)NCCSSCCNC(=O)CCNC(=O)[C@H](O)C(C)(C)CO [D-Pantethine] (20 µM),1.03 (inactive)
5,CC(=O)SCC(Cc1ccccc1)C(=O)NCC(=O)OCc1ccccc1 (stereo unspecified) [Racecadotril] (20 µM),0.985 (inactive)
6,O=C(CCCN1CCN(c2ccccn2)CC1)c1ccc(F)cc1 [Azaperone] (20 µM),0.84 (inactive)
7,C[C@H](NCc1ccc(OCc2cccc(F)c2)cc1)C(N)=O [Safinamide] (20 µM),1.02 (inactive)
8,CCCC(=O)N1CCCN(c2nc(N)c3cc(OC)c(OC)cc3n2)CC1 [Bunazosin hydrochloride] (20 µM),0.996 (inactive)
9,Cc1ccc2c(c1)c1c3n2CCNC3CCC1 (stereo unspecified) [Pirlindole mesylate] (20 µM),1.01 (inactive)
10,CC(C)(C)NC(=O)[C@@H]1CN(Cc2cccnc2)CCN1C[C@@H](O)C[C@@H](Cc1ccccc1)C(=O)N[C@H]1c2ccccc2C[C@H]1O [Indinavir sulfate] (20 µM),1.05 (inactive)
11,COc1cc(Nc2c(C#N)cnc3cc(OCCCN4CCN(C)CC4)c(OC)cc23)c(Cl)cc1Cl [Bosutinib] (20 µM),1.02 (inactive)
12,O=C1[C@H](CC[C@H](O)c2ccc(F)cc2)[C@@H](c2ccc(O)cc2)N1c1ccc(F)cc1 [Ezetimibe] (20 µM),0.987 (inactive)

# Tested on: Klebsiella aerogenes DSM 30053
# Experiment: as above
# Settings: incubation time: 27 h, anaerobic, 37 °C
# Procedure, shortened: as §1
row,Structure (SMILES),fold change of Cadaverine concentration
1,CC#C[C@]1(O)CC[C@H]2[C@@H]3CCC4=CC(=O)CCC4=C3[C@@H](c3ccc(N(C)C)cc3)C[C@@]21C [Mifepristone] (20 µM),0.998 (inactive)
2,C[C@]12CC[C@@H]3c4ccc(O)cc4CC[C@H]3[C@@H]1CCC2=O [Estrone] (20 µM),1.01 (inactive)
3,O=C(O)c1cccnc1Nc1cccc(C(F)(F)F)c1 [Niflumic acid] (20 µM),0.993 (inactive)
4,OCCN1CCN(CCCN2c3ccccc3C=Cc3ccccc32)CC1 [Opipramol dihydrochloride] (20 µM),0.98 (inactive)
5,COCC1=C(C(=O)OC(C)OC(=O)OC(C)C)N2C(=O)[C@@H](NC(=O)/C(=N\OC)c3csc(N)n3)[C@H]2SC1 (stereo partly specified) [Cefpodoxime proxetil] (20 µM),0.986 (inactive)
6,CN(CCOc1ccc(CC2SC(=O)NC2=O)cc1)c1ccccn1 (stereo unspecified) [Rosiglitazone hydrochloride] (20 µM),1.03 (inactive)
7,CC(C(=O)O)c1ccc(-c2ccccc2)c(F)c1 (stereo unspecified) [Flurbiprofen] (20 µM),1.01 (inactive)
8,CCCCc1oc2ccc(NS(C)(=O)=O)cc2c1C(=O)c1ccc(OCCCN(CCCC)CCCC)cc1 [Dronedarone hydrochloride] (20 µM),1.01 (inactive)
9,O=C(COc1ccc(Cl)cc1)N1CCN(Cc2ccc3c(c2)OCO3)CC1 [Fipexide hydrochloride] (20 µM),1.01 (inactive)
10,CCCCCCCCCCCCCCCC[N+](C)(C)CCN(Cc1ccc(OC)cc1)c1ncccn1 [Thonzonium bromide] (20 µM),0.995 (inactive)
11,C#C[C@]1(O)CC[C@H]2[C@@H]3CCc4cc(OC)ccc4[C@H]3CC[C@@]21C [Mestranol] (20 µM),1.01 (inactive)
12,"OC(CCN1CCCCC1)(c1ccccc1)C1CCCCC1 (stereo unspecified) [Trihexyphenidyl-D,L hydrochloride] (20 µM)",0.984 (inactive)
13,O=C(Cn1cnnn1)N[C@@H]1C(=O)N2C(C(=O)O)=C(CSc3nncs3)CS[C@H]12 [Ceftezole] (20 µM),1.04 (inactive)
14,CCOc1ccc(NC(N)=O)cc1 [(4-Ethoxyphenyl)urea] (50 µM),1.01 (inactive)
15,NC(=O)c1ncn([C@@H]2O[C@H](CO)[C@@H](O)[C@H]2O)n1 [Ribavirin] (20 µM),1.01 (inactive)
16,CC1(C)S[C@@H]2[C@H](NC(=O)C(C(=O)O)c3ccccc3)C(=O)N2[C@H]1C(=O)O (stereo partly specified) [Carbenicillin disodium salt] (20 µM),1.05 (inactive)
17,O=C(c1ccccc1)c1ccc2n1CCC2C(=O)O (stereo unspecified) [Ketorolac tromethamine] (20 µM),0.995 (inactive)
18,CN(C(=O)CN(CCO)CC(=O)N(C)C(C)(C)Cc1ccccc1)C(C)(C)Cc1ccccc1 [Oxethazaine] (20 µM),0.988 (inactive)
19,CCOC(=O)[C@H](CCc1ccccc1)N[C@@H](C)C(=O)N1Cc2ccccc2C[C@H]1C(=O)O [Quinapril hydrochloride] (20 µM),1.01 (inactive)
20,CC[N+]1(CC)CCC(=C(c2ccccc2)c2ccccc2)C1C (stereo unspecified) [Prifinium Bromide] (20 µM),1.01 (inactive)

row,Structure (SMILES),fold change of Cadaverine concentration
1,O=P(O)(O)C(Cl)(Cl)P(=O)(O)O [Clodronate disodium] (20 µM),1 (inactive)
2,CCOC(=O)[C@@](C)(N)Cc1ccc(O)c(O)c1 [Methyldopate hydrochloride] (20 µM),1.02 (inactive)
3,O=C(NCCO[N+](=O)[O-])c1cccnc1 [Nicorandil] (20 µM),1 (inactive)
4,CN1CCN(c2c(F)cc3c(=O)c(C(=O)O)cn(CCF)c3c2F)CC1 [Fleroxacin] (20 µM),0.961 (inactive)
5,Cn1c(=O)c2c(ncn2CC(=O)O)n(C)c1=O [Acefylline] (20 µM),0.999 (inactive)
6,CC(=O)[C@H]1CC[C@H]2[C@@H]3C[C@H](C)C4=CC(=O)CC[C@]4(C)[C@H]3[C@@H](O)C[C@]12C [Medrysone] (20 µM),0.996 (inactive)
7,C=C1c2c(Cl)ccc(O)c2C(O)=C2C(=O)[C@]3(O)C(O)=C(C(N)=O)C(=O)[C@@H](N(C)C)[C@@H]3[C@@H](O)[C@H]12.O=C(O)c1cc(S(=O)(=O)O)ccc1O [Meclocycline sulfosalicylate] (20 µM),0.514 (active)
8,N[C@@H](CSCCCO)C(=O)O [Fudosteine] (20 µM),1.01 (inactive)
9,CC1=C(C(=O)O)N2C(=O)[C@@H](NC(=O)[C@H](N)C3=CCC=CC3)[C@H]2SC1 [Cephradine monohydrate] (20 µM),0.988 (inactive)
10,Nc1ncnc2c1ncn2[C@@H]1O[C@H](CO)[C@@H](O)[C@@H]1O [Vidarabine] (20 µM),0.989 (inactive)
11,CC(C)(CO)[C@@H](O)C(=O)NCCC(=O)NCCSSCCNC(=O)CCNC(=O)[C@H](O)C(C)(C)CO [D-Pantethine] (20 µM),1 (inactive)
12,CC(=O)SCC(Cc1ccccc1)C(=O)NCC(=O)OCc1ccccc1 (stereo unspecified) [Racecadotril] (20 µM),0.999 (inactive)
13,O=C(CCCN1CCN(c2ccccn2)CC1)c1ccc(F)cc1 [Azaperone] (20 µM),1.01 (inactive)
14,C[C@H](NCc1ccc(OCc2cccc(F)c2)cc1)C(N)=O [Safinamide] (20 µM),0.983 (inactive)
15,CCCC(=O)N1CCCN(c2nc(N)c3cc(OC)c(OC)cc3n2)CC1 [Bunazosin hydrochloride] (20 µM),0.984 (inactive)
16,Cc1ccc2c(c1)c1c3n2CCNC3CCC1 (stereo unspecified) [Pirlindole mesylate] (20 µM),1 (inactive)
17,CC(C)(C)NC(=O)[C@@H]1CN(Cc2cccnc2)CCN1C[C@@H](O)C[C@@H](Cc1ccccc1)C(=O)N[C@H]1c2ccccc2C[C@H]1O [Indinavir sulfate] (20 µM),1 (inactive)
18,COc1cc(Nc2c(C#N)cnc3cc(OCCCN4CCN(C)CC4)c(OC)cc23)c(Cl)cc1Cl [Bosutinib] (20 µM),1.01 (inactive)
19,O=C1[C@H](CC[C@H](O)c2ccc(F)cc2)[C@@H](c2ccc(O)cc2)N1c1ccc(F)cc1 [Ezetimibe] (20 µM),0.992 (inactive)
